Assay results reported in the supplement of paper PMC9023506.
Where a name gives a salt, the structure may show the parent alone.

Legend:
Settings in all cases: 10 µM; exposure time: 3 h pre-incubation + 3 h imaging
[1] = system: Danio rerio larvae (5 dpf); experiment: optomotor response to green moving lines, difference vs DMSO (percentage points (treated minus DMSO)); higher = more of the behaviour than the DMSO vehicle control
Procedure, shortened: (§1)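 Library drugs were diluted 1000× from DMSO stocks into egg water to reach 10 µM and applied to 5-dpf wild-type zebrafish larvae in 96-well ProxiPlates, 48 larvae per drug. The larvae stayed exposed for 3 h before imaging and for the 3 h of imaging at 28.5 °C. Behaviour scores, given in percentage points, are the treated mean minus the vehicle mean for movement and upper-half location.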

[2] = system: Danio rerio larvae (5 dpf); experiment: optomotor response to fast red moving lines, difference vs DMSO (percentage points (treated minus DMSO)); higher = more of the behaviour than the DMSO vehicle control
Procedure, shortened: as §1

[3] = system: Danio rerio larvae (5 dpf); experiment: habituation to 1-s acoustic pulses, difference vs DMSO (percentage points (treated minus DMSO)); higher = more of the behaviour than the DMSO vehicle control
Procedure, shortened: as §1

[4] = system: Danio rerio larvae (5 dpf); experiment: activity during period 15 (no stimuli), difference vs DMSO (percentage points (treated minus DMSO)); higher = more of the behaviour than the DMSO vehicle control
Procedure, shortened: as §1

[5] = system: Danio rerio larvae (5 dpf); experiment: optomotor response to blue moving lines, difference vs DMSO (percentage points (treated minus DMSO)); higher = more of the behaviour than the DMSO vehicle control
Procedure, shortened: as §1

[6] = system: Danio rerio larvae (5 dpf); experiment: startle response to 20-s acoustic pulses, difference vs DMSO (percentage points (treated minus DMSO)); higher = more of the behaviour than the DMSO vehicle control
Procedure, shortened: as §1

[7] = system: Danio rerio larvae (5 dpf); experiment: excitability to 1-s acoustic pulses, difference vs DMSO (percentage points (treated minus DMSO)); higher = more of the behaviour than the DMSO vehicle control
Procedure, shortened: as §1

With `CC(C)[C@H]1CC[C@H](C(=O)N[C@H](Cc2ccccc2)C(=O)O)CC1` [Nateglinide] the “optomotor response to green moving lines” value [1] was 4.02 and the optomotor response [2] was -0.789.
`CN1CCC[C@@H]1CCO[C@](C)(c1ccccc1)c1ccc(Cl)cc1` [Clemastine fumarate] was tested, and the “habituation to 1-s acoustic pulses” value [3] was -5.08, the “activity during period 15” value [4] was 5.26 and the “optomotor response to green moving lines” value [1] was 4.02.
In the case of `C[C@H]1O[C@H](O[C@H]2[C@H](O)[C@@H](O)[C@@H](O[C@H]3[C@H](O)[C@@H](O)C(O)O[C@@H]3CO)O[C@@H]2CO)[C@H](O)[C@@H](O)[C@@H]1N[C@H]1C=C(CO)[C@@H](O)[C@H](O)[C@H]1O` (some centres undefined) [Acarbose], the “habituation to 1-s acoustic pulses” value [3] is reported as 3.26 and the “optomotor response to green moving lines” value [1] is reported as 6.59.
In the case of `Brc1c(NC2=NCCN2)ccc2nccnc12`, the “optomotor response to blue moving lines” value [5] is reported as 7.07, the “startle response to 20-s acoustic pulses” value [6] is reported as -4.57 and the optomotor response [2] is reported as 16.1.
For `C[C@@H](O[C@H]1OCCN(Cc2n[nH]c(=O)[nH]2)[C@H]1c1ccc(F)cc1)c1cc(C(F)(F)F)cc(C(F)(F)F)c1` [Aprepitant], the “excitability to 1-s acoustic pulses” value [7] was 8.09 and the “activity during period 15” value [4] was -7.86.
In the case of `CN1CCN2c3ncccc3Cc3ccccc3C2C1` (centres undefined) [Mirtazapine], the optomotor response [2] is reported as -5.17.
In the case of `CC1=Nc2ccc(Cl)cc2S(=O)(=O)N1` [Diazoxide], the “habituation to 1-s acoustic pulses” value [3] is reported as 9.12 and the “excitability to 1-s acoustic pulses” value [7] is reported as 0.689.
For `C[C@@H]1C[C@H]2[C@@H]3CCC4=CC(=O)C=C[C@]4(C)[C@@]3(F)[C@@H](O)C[C@]2(C)[C@@]1(O)C(=O)CO` [Dexamethasone], the “excitability to 1-s acoustic pulses” value [7] was -5.75.
`Nc1cc(N2CCCCC2)nc(N)[n+]1[O-]` [Minoxidil] was tested, and the “startle response to 20-s acoustic pulses” value [6] was -2.65.
With `NS(=O)(=O)c1cc2c(cc1Cl)NC(C1CC3C=CC1C3)NS2(=O)=O` (centres undefined) [Cyclothiazide] the “habituation to 1-s acoustic pulses” value [3] was 2.19 and the “excitability to 1-s acoustic pulses” value [7] was 0.586.
With `O=C1CCc2cc(OCCCCc3nnnn3C3CCCCC3)ccc2N1` [Cilostazol] the “habituation to 1-s acoustic pulses” value [3] was -0.365.
In the case of `NS(=O)(=O)Cc1noc2ccccc12` [Zonisamide], the “excitability to 1-s acoustic pulses” value [7] is reported as 2.79 and the optomotor response [2] is reported as -0.856.
With `C#CCN[C@@H]1CCc2ccccc21` [Rasagiline mesylate] the “excitability to 1-s acoustic pulses” value [7] was -3.66, the “activity during period 15” value [4] was -1.03 and the “startle response to 20-s acoustic pulses” value [6] was 2.17.
For `Cn1nnc2c(C(N)=O)ncn2c1=O` [Temozolomide], the “habituation to 1-s acoustic pulses” value [3] was 4.01 and the “startle response to 20-s acoustic pulses” value [6] was 2.71.
`CCc1ccc(CCOc2ccc(CC3SC(=O)NC3=O)cc2)nc1` (centres undefined) [Pioglitazone hydrochloride] was tested, and the “excitability to 1-s acoustic pulses” value [7] was 6.94 and the “startle response to 20-s acoustic pulses” value [6] was -3.21.
`CCN(Cc1ccncc1)C(=O)C(CO)c1ccccc1` (centres undefined) [Tropicamide] gave an optomotor response [2] of -0.214.
For `CC(C)(C)NC(=O)[C@@H]1C[C@@H]2CCCC[C@@H]2CN1C[C@@H](O)[C@H](Cc1ccccc1)NC(=O)[C@H](CC(N)=O)NC(=O)c1ccc2ccccc2n1` [Saquinavir mesylate], the “startle response to 20-s acoustic pulses” value [6] was 0.0193 and the optomotor response [2] was -8.88.
With `CC(C)(C(=O)c1cccnc1)c1cccnc1` [Metyrapone] the “habituation to 1-s acoustic pulses” value [3] was -0.218 and the optomotor response [2] was -11.5.
With `COc1ccc([C@@H]2Sc3ccccc3N(CCN(C)C)C(=O)[C@@H]2OC(C)=O)cc1` [Diltiazem hydrochloride] the “habituation to 1-s acoustic pulses” value [3] was -0.578 and the “startle response to 20-s acoustic pulses” value [6] was 0.061.
For `NS(=O)(=O)c1cc(C(=O)O)c(NCc2ccco2)cc1Cl` [Furosemide], the “startle response to 20-s acoustic pulses” value [6] was -4.02.
`CNC(=O)c1ccccc1Sc1ccc2c(/C=C/c3ccccn3)n[nH]c2c1` [Axitinib] was tested, and the “excitability to 1-s acoustic pulses” value [7] was 1.46 and the optomotor response [2] was -2.38.
In the case of `Cc1cc(C2CCCCC2)n(O)c(=O)c1` [Ciclopirox], the “habituation to 1-s acoustic pulses” value [3] is reported as 0.443 and the “startle response to 20-s acoustic pulses” value [6] is reported as -9.88.
In the case of `COCCCOc1cc(C[C@@H](C[C@H](N)[C@@H](O)C[C@H](C(=O)NCC(C)(C)C(N)=O)C(C)C)C(C)C)ccc1OC` [Aliskiren hemifumarate], the optomotor response [2] is reported as 2.22.
`O=C(O)CCCc1ccccc1` [Sodium 4-Phenylbutyrate] was tested, and the “habituation to 1-s acoustic pulses” value [3] was -4.19, the “activity during period 15” value [4] was 0.951 and the “startle response to 20-s acoustic pulses” value [6] was -5.04.
In the case of `CCOC(=O)[C@H](CCc1ccccc1)N[C@H]1CCc2ccccc2N(CC(=O)O)C1=O` [Benazepril hydrochloride], the “excitability to 1-s acoustic pulses” value [7] is reported as 0.498 and the optomotor response [2] is reported as -1.29.
For `COc1ccc(C[C@@H](C)NC[C@H](O)c2ccc(O)c(NC=O)c2)cc1` [Arformoterol tartrate], the “habituation to 1-s acoustic pulses” value [3] was -3.34.
`COCCc1ccc(OCC(O)CNC(C)C)cc1` (centres undefined) [Metoprolol tartrate] was tested, and the “habituation to 1-s acoustic pulses” value [3] was -3.95 and the optomotor response [2] was -7.77.
`Nc1nc(F)nc2c1ncn2[C@@H]1O[C@H](CO)[C@@H](O)[C@@H]1O` [Fludarabine] was tested, and the “excitability to 1-s acoustic pulses” value [7] was 3.42 and the “activity during period 15” value [4] was -6.57.
In the case of `CN1CC2c3ccccc3Oc3ccc(Cl)cc3C2C1` (centres undefined) [Asenapine maleate], the “habituation to 1-s acoustic pulses” value [3] is reported as -9.25, the “startle response to 20-s acoustic pulses” value [6] is reported as -6.44 and the optomotor response [2] is reported as -11.9.
With `Cc1ccc(O)c([C@H](CCN(C(C)C)C(C)C)c2ccccc2)c1` [Tolterodine L-tartrate] the “startle response to 20-s acoustic pulses” value [6] was -5.76.
With `CC#C[C@]1(O)CC[C@H]2[C@@H]3CCC4=CC(=O)CCC4=C3[C@@H](c3ccc(N(C)C)cc3)C[C@@]21C` [Mifepristone] the “excitability to 1-s acoustic pulses” value [7] was 5.32.
For `CCOC(=O)C1=C(COCCN)NC(C)=C(C(=O)OC)C1c1ccccc1Cl` (centres undefined) [Amlodipine besylate], the “startle response to 20-s acoustic pulses” value [6] was 0.195 and the optomotor response [2] was 7.5.
